In PubChem BioAssay (NCI):
Compounds without any hit were thinned out: in the full panel of roughly 83,000, 20% have a hit.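 Cell lines were cultured in 96-well plates, exposed to a single compound concentration, and assessed for percent growth 48 hours later.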 Calls of active or inactive are those of the source. How the source made its calls: active means growth percent below 10; inactive means the rest.

Tested on: SW-620 colon
Assay: NCI-60 one-dose screen, 48 h (100 = growth as untreated, 0 = no growth, -100 = all killed)
Conditions: 10 µM unless noted

`COc1ccc(C(=O)/C(=N/Nc2ccccc2)c2ccc(OC)cc2)cc1` was tested. Which growth did it give?
Its growth is 93.5% (inactive).

Which growth does the source give for `Cn1c(=O)c2[nH]c(CC(=O)O)nc2n(C)c1=O` here?
The growth was 108% (inactive).

With `C=CC1=NC(C)(C)CC(C)O1` (stereo unspecified) as the compound, how does the growth read?
The growth was 104% (inactive).

With `O=C(Nc1ccccc1)c1ccco1` as the compound, how does the growth read?
Its growth is 104% (inactive).

With `CCOC(=O)CNC` as the compound, how does the growth read?
Its growth is 98.2% (inactive).

With `Cc1cc(Cl)cc(Cc2cc(Cl)cc(C)c2O)c1O` as the compound, how does the growth read?
Its growth is 14% (inactive).

`CC12CCC3c4ccc(O)cc4CCC3C1CCC2=O` (stereo unspecified) was tested. Which growth did it give?
The growth was 110% (inactive).

`Cc1onc(-c2ccccc2Cl)c1C(=O)Cl` was tested. Which growth did it give?
Its growth is 103% (inactive).

For `Nc1cc(N)ncn1`, which growth is on record?
Its growth is 104% (inactive).

With `ClCC(Cl)C1CCC(Cl)C(Cl)C1` (stereo unspecified) as the compound, how does the growth read?
Its growth is 105% (inactive).

For `O=[N+]([O-])c1ccc(-c2nc(N(CCO)CCO)c3ccccc3n2)o1`, which growth is on record?
The growth was -8.14% (active).

`C/C(Cc1ccccc1)=N\O` was tested. Which growth did it give?
The growth was 98.4% (inactive).

How did the growth turn out when `O=C(NCc1ccccc1)c1cccc([N+](=O)[O-])c1` was run?
The growth was 99.2% (inactive).

How did the growth turn out when `OCc1cccnc1` was run?
The growth was 102% (inactive).

Which growth does the source give for `Cc1onc(-c2c(F)cccc2Cl)c1-c1ncc(-c2ccc(Br)cc2)o1` here?
The growth was 35.6% (inactive).

How did the growth turn out when `CC(C)c1ncc([N+](=O)[O-])n1C` was run?
Its growth is 98% (inactive).

Which growth does the source give for `Oc1ccc(CCC2CCNc3ccccc32)cc1` (stereo unspecified) here?
The growth was 97.2% (inactive).

For `c1ccc2[nH]c(Cc3nc4ccccc4[nH]3)nc2c1`, which growth is on record?
Its growth is 105% (inactive).

Which growth does the source give for `CCOC(=O)C(CCC#N)(CCC#N)C(=O)OCC` here?
Its growth is 100% (inactive).

For `CCOC(=O)C(COS(C)(=O)=O)(COS(C)(=O)=O)C(=O)OCC`, which growth is on record?
The growth was 110% (inactive).

`CC(C)C(C)(C)C(=O)C(C)(C)C(C)(C)C` was tested. Which growth did it give?
The growth was 106% (inactive).

How did the growth turn out when `CC(=O)O[C@H]1CC[C@]2(C)C3=C(C(=O)C[C@H]2C1(C)C)[C@]1(C)CC[C@H]([C@H](C)CCC(=O)O)[C@@]1(C)CC3=O` was run?
The growth was 85.5% (inactive).

Which growth does the source give for `CC(=O)OCC1CCC(COC(C)=O)CC1` (stereo unspecified) here?
Its growth is 109% (inactive).

`CC(=O)NNC(=S)N/C=C/c1c(C)ccc([N+](=O)[O-])c1[N+](=O)[O-]` was tested. Which growth did it give?
Its growth is 110% (inactive).

Which growth does the source give for `CCOC(=O)c1c[nH][nH]c1=O` here?
Its growth is 104% (inactive).

With `O=S(Cc1ccccc1)/C(=C/NC(=S)Nc1ccccc1)c1ccccc1` (stereo unspecified) as the compound, how does the growth read?
Its growth is 104% (inactive).

With `COc1ccc(C)cc1NC(=O)SC(C)C` as the compound, how does the growth read?
Its growth is 99.8% [100 µM] (inactive).

Which growth does the source give for `Nc1ncnc(Nc2ccc(C(F)(F)F)cc2)n1` here?
The growth was 109% (inactive).

For `Cc1c(Cl)cccc1N=C=S`, which growth is on record?
The growth was 114% (inactive).

How did the growth turn out when `O=C(OC1CCCC1)c1ccccc1Cl` was run?
The growth was 106% (inactive).

Which growth does the source give for `BrCc1cccc(C[P+](c2ccccc2)(c2ccccc2)c2ccccc2)c1` here?
Its growth is 25.4% (inactive).

Which growth does the source give for `Cc1c(-c2ccc(C3CCCCC3)cc2)nc2ccc(F)cc2c1C(=O)O` here?
The growth was 30.6% (inactive).

`CC(=O)NC(CCc1ccc(Cl)c(Cl)c1)c1cccc(O)c(=O)c1` (stereo unspecified) was tested. Which growth did it give?
Its growth is 23.8% (inactive).

Which growth does the source give for `COc1cccc(C(=O)NNC(=O)c2cccc3ccccc23)c1` here?
Its growth is 107% (inactive).

With `O=C(CCl)Nc1ccccc1SCc1cc(Cl)cc2c1OCOC2` as the compound, how does the growth read?
The growth was 87.1% (inactive).

With `CCN(CC)c1ccc2nc3ccc(N=Nc4ccc(N(C)C)cc4)cc3[n+](-c3ccccc3)c2c1` as the compound, how does the growth read?
The growth was -82.5% (active).
